Experimental data as given in PubChem BioAssay.
Active and inactive are the calls of the source. Unless noted, the rule behind the calls is not given here.

Key:
[1] = A549 cell viability effects, profiling panel, calcein-AM fluorescence, 48 h, basal (AID 1162); conditions: higher = more signal; note: test concentration not given here
[2] = adipocyte viability effects, profiling panel, cell-based, 3T3-L1 adipocytes, calcein-AM fluorescence, 48 h, basal (AID 1163); conditions: 3T3-L1 adipocytes viability, higher = more signal; note: test concentration not given here
[3] = HepG2 cell viability effects, profiling panel, calcein-AM fluorescence, 48 h, basal (AID 1164); conditions: higher = more signal; note: test concentration not given here
[4] = MM1S cell viability effects, profiling panel, calcein-AM fluorescence, 48 h, basal (AID 1165); conditions: higher = more signal;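 note: viability of MM1S multiple myeloma cells under basal unstimulated conditions; test concentration not given here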
[5] = basal RPMI8226 viability, no added stimulus, profiling panel, cell-based, calcein-AM fluorescence, 48 h, PK04 Diversity Set (AID 1166); conditions: RPMI8226 myeloma viability, higher = more signal;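 note: cells grown under basal conditions without added stimulus; test concentration not given here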
[6] = basal HepG2 mitochondrial membrane potential changes, profiling panel, cell-based, JC-1 fluorescence, 24 h, 100 nL compound (AID 1167); conditions: higher = more signal; note: test concentration not given here
[7] = basal 3T3-L1 adipocyte mitochondrial potential changes, profiling panel, cell-based, JC-1 fluorescence, 3T3-L1 adipocytes, 24 h, 100 nL compound (AID 1168); conditions: JC-1 mitochondrial fluorescence, higher = more signal, called active from +8 up or from −8 down; note: test concentration not given here
[8] = basal RPMI8226 mitochondrial membrane potential changes, profiling panel, cell-based, JC-1 fluorescence, 24 h, 100 nL compound (AID 1169); conditions: RPMI8226 myeloma, JC-1 mitochondrial potential fluorescence, higher = more signal; note: test concentration not given here
[9] = basal MM1S mitochondrial membrane potential changes, profiling panel, cell-based, JC-1 fluorescence, 24 h, 100 nL compound (AID 1170); conditions: higher = more signal; note: test concentration not given here
[10] = A549 lung cancer cell viability effects, profiling panel, resazurin fluorescence, 24 h, PK04 Diversity Set (AID 1171); conditions: higher = more signal, called active from +8 up or from −8 down; note: test concentration not given here
[11] = HepG2 liver cancer cell viability effects, profiling panel, resazurin fluorescence, 24 h, PK04 Diversity Set (AID 1172); conditions: higher = more signal; note: test concentration not given here
[12] = basal S. cerevisiae growth modulation, no modifier, primary screen, OD600, strain BY4716, 24 h, basal condition (AID 1173); conditions: OD600, 24 h, higher = more signal, called active from +8 up or from −8 down
[13] = MM1S myeloma cell viability, profiling panel, resazurin fluorescence, basal, 24 h, PK04 Diversity Set (AID 1174); conditions: higher = more signal, called active from +8 up or from −8 down;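 note: MM1S multiple myeloma cell line; test concentration not given here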
[14] = target: Dihydroorotate dehydrogenase (quinone), mitochondrial (Plasmodium falciparum (isolate 3D7)) (UniProt Q08210); assay: PfDHODH enzyme inhibitors, primary screen, biochemical, C-terminal His tag, absorbance 600 nm (AID 1175); conditions: DCIP absorbance 600 nm, higher = more signal, called active from +8 up or from −8 down;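 note: recombinant parasite enzyme with a five histidine tag at its C terminus; test concentration not given here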
Chain of Dihydroorotate dehydrogenase (quinone), mitochondrial (Plasmodium falciparum (isolate 3D7)) (Q08210 whole entry, looked up): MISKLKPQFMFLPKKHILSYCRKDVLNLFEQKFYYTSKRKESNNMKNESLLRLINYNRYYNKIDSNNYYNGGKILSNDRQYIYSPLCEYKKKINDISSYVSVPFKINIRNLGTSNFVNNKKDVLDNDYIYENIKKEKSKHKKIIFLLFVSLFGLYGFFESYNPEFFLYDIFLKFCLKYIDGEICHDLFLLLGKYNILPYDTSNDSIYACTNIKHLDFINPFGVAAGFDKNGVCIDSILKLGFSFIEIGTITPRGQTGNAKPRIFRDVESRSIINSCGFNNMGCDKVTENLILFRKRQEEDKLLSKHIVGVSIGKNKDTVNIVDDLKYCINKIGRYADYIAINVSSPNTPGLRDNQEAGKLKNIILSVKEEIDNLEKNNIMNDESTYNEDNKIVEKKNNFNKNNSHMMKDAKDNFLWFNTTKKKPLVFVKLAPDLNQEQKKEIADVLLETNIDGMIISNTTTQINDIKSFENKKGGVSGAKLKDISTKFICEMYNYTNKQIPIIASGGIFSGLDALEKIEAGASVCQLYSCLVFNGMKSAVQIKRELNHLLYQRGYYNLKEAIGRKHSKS

[15] = P. aeruginosa biofilm formation inhibitors, primary screen, strain PAO1, LB-PBS medium, absorbance 600 nm (AID 1176); note: test concentration not given here; conditions: P. aeruginosa PAO1 growth/biofilm, A600, 12 h; higher = more signal
[16] = S. cerevisiae RM11-1a growth modifiers, primary screen, strain RM11-1a, OD600, basal, 24 h (AID 1177); conditions: OD600, 24 h, higher = more signal, called active from +8 up or from −8 down;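 note: cultures grown under basal conditions with no added stressor; test concentration not given here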
[17] = E. coli acrAB mutant growth effects, primary screen, E. coli filamentation inducers, strain DRC39, OD650, 24 h (AID 1178); conditions: higher = more signal, called active from +8 up or from −8 down;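 note: growth measured as culture turbidity by optical density at 650 nm; test concentration not given here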
[18] = E. coli acrAB mutant growth effects, primary screen, E. coli filamentation inducers, strain DRC39, OD650, 48 h (AID 1179);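 note: screen aims at cell division blockers that make cells filament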; conditions: E. coli DRC39 delta-acrAB growth, higher = more signal, called active from +8 up or from −8 down
[19] = RPMI8226 myeloma cell viability, profiling panel, resazurin fluorescence, basal, 24 h, PK04 Diversity Set (AID 1180); conditions: higher = more signal;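 note: RPMI8826 multiple myeloma cell line at 5000 cells per well; test concentration not given here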
[20] = target: E3 ubiquitin-protein ligase XIAP (Homo sapiens) (UniProt P98170); assay: XIAP binders, primary screen, biophysical, small-molecule microarray, fluorescence 635 nm (AID 1181); conditions: small-molecule microarray binding, higher = more signal;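 note: score merges 667 nm emission and signal to noise over triplicate slides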
Chain of E3 ubiquitin-protein ligase XIAP (Homo sapiens) (P98170 whole entry, looked up): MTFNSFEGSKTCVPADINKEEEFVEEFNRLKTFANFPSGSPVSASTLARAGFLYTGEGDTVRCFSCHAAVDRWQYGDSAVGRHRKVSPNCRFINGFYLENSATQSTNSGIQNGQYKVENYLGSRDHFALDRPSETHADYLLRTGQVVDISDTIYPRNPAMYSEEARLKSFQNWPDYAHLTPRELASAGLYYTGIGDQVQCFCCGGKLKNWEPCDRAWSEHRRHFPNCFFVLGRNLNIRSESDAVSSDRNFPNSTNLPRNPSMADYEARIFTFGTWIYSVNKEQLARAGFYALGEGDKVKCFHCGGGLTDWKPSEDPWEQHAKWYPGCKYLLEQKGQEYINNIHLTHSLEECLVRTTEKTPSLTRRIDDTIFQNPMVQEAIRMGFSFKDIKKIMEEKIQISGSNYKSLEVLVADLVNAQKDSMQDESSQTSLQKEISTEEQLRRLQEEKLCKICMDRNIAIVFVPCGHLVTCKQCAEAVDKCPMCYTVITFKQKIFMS

Row | Compound | z-score [1] | z-score [2] | z-score [3] | z-score [4] | z-score [5] | z-score [6] | z-score [7] | z-score [8] | z-score [9] | z-score [10] | z-score [11] | z-score [12] | z-score [13] | composite z-score [14] | z-score [15] | z-score [16] | z-score [17] | z-score [18] | z-score [19] | composite z-score [20]
1 | CCN1C(=O)[C@H]2[C@H]3[C@H](O)[C@H](O)CC(=O)[C@@H]3CC[C@H]2C1=O | 0.111 | 0.0891 | 0.0082 | -0.681 | 0.177 | 0.231 | 0.55 (inactive) | -0.0467 | -0.22 | -0.561 (inactive) | -0.309 | -0.553 (inactive) | -0.399 (inactive) | -0.308 (inactive) | -0.72 (inactive) | -0.162 (inactive) | -0.307 (inactive) | -0.164 (inactive) | -0.752 | 0.112
2 | COC(=O)CC=C[C@@H](C)[C@@H](C=NO[C@H](C)c1cn([C@@H]2COC[C@H]2O)nn1)NS(=O)(=O)c1ccc(C)cc1 | 0.802 | -0.628 | 1.16 | 0.111 | 0.188 | -0.156 | 0.766 (inactive) | 0.556 | -1.25 | -1.14 (inactive) | -1.37 | -0.335 (inactive) | -1.34 (inactive) | -0.753 (inactive) | 0.301 (inactive) | 0.278 (inactive) | 0.524 (inactive) | 1.29 (inactive) | -0.687 | -0.267
3 | C=CC[C@@H]1C=C[C@H](ON=C[C@@H](C)[C@H](OCc2ccccc2)C(C)C)[C@@H](CO)O1 | -0.475 | -0.162 | -0.746 | -1.55 | -0.958 | -1.94 | -0.87 (inactive) | -0.419 | -0.874 | 0.0506 (inactive) | 0.0253 | -5.6 (inactive) | -0.865 (inactive) | -0.408 (inactive) | 0.241 (inactive) | -0.62 (inactive) | -0.295 (inactive) | -0.238 (inactive) | -0.183 | -0.138
4 | C=CC1=C[C@H](O)[C@@H]2O[C@@H]2C12OCCCO2 | -0.375 | -0.564 | -0.0684 | -0.705 | 0.265 | -0.977 | -0.729 (inactive) | -0.371 | -0.361 | 0.0527 (inactive) | 0.257 | 0.301 (inactive) | -0.458 (inactive) | 0.695 (inactive) | 0.262 (inactive) | -0.838 (inactive) | 0.451 (inactive) | 0.489 (inactive) | -0.38 | -0.03
5 | CON=C(C)CCC(=O)OC[C@H]1O[C@H](c2ccccc2)C=C[C@@H]1Oc1ccc(OC)cc1 | -0.208 | -0.119 | -0.646 | -1.32 | -0.0394 | -1.05 | 0.0208 (inactive) | 0.00696 | -0.0885 | 0.525 (inactive) | 0.0444 | 0.831 (inactive) | 0.289 (inactive) | -0.0389 (inactive) | 0.0981 (inactive) | 1.44 (inactive) | 0.732 (inactive) | -1.76 (inactive) | 0.268 | 0.0619
6 | O=C1[C@H]2[C@H]3[C@H](O)[C@H](O)CC(=NOCc4ccccc4)[C@@H]3CC[C@H]2C(=O)N1Cc1ccc2c(c1)OCO2 | -0.152 | -0.121 | -0.937 | 0.266 | -2.81 | -0.335 | 0.17 (inactive) | -0.234 | -0.0728 | 0.688 (inactive) | 1.03 | -0.419 (inactive) | 0.0481 (inactive) | -0.0799 (inactive) | 0.07 (inactive) | -0.0921 (inactive) | 0.419 (inactive) | 0.128 (inactive) | 1.01 | -0.0377
7 | COc1ccc(COC(=O)NN=C2C[C@@H](O)[C@@H](O)[C@@H]3[C@@H]4C(=O)N(c5cccc(Oc6ccccc6)c5)C(=O)[C@@H]4CC[C@@H]23)cc1 | 0.226 | -0.518 | -0.826 | 0.754 | 0.196 | -0.767 | -0.0215 (inactive) | 0.587 | -0.442 | 0.166 (inactive) | 0.702 | 0.968 (inactive) | 0.106 (inactive) | 0.861 (inactive) | -0.282 (inactive) | 1.65 (inactive) | -0.401 (inactive) | -0.587 (inactive) | 0.45 | -0.22
8 | C[C@@H]1CC[C@H]2C(=O)O[C@@H](Cc3ccccc3)CN2[C@H]1c1ccc(Br)cc1 | 0.442 | 0.185 | 0.828 | -0.591 | -0.323 | -0.225 | 0.276 (inactive) | 0.231 | 0.697 | 0.539 (inactive) | 0.603 | -1.06 (inactive) | 0.656 (inactive) | 0.245 (inactive) | -0.491 (inactive) | 0.37 (inactive) | -0.402 (inactive) | -0.161 (inactive) | 0.0066 | 0.0871
9 | CCCNC(=O)OC[C@H]1O[C@H](c2ccccc2)C=C[C@@H]1Oc1ccc(OC)cc1 | -0.365 | 0.125 | -0.138 | -0.543 | -0.0859 | -0.362 | -0.307 (inactive) | -0.215 | 0.0375 | -0.745 (inactive) | -0.889 | -1.88 (inactive) | -1.06 (inactive) | 0.152 (inactive) | -0.115 (inactive) | -0.0966 (inactive) | 0.507 (inactive) | 0.342 (inactive) | -0.35 | -0.0629
